PubChem BioAssay (NCATS)
Inconclusive results are not listed. Calls of active or inactive are those of the source. Calls follow the shape of the dose curve; as a rule, active = well fitted cell-killing curve with a large enough effect; inconclusive = small, poorly fitted or top-dose-only effect; inactive = flat fitted curve, though single readings scatter.

Test: Cell Viability - LYMP2-019 (AID 973); also: nearly all actives have a fitted effect of over 55% in size;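 as to activity change, negative = cytotoxicity: 0% = DMSO alone and full effect = 92 µM tetraoctylammonium bromide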
Conditions: LYMP2-019 lymphoblastoid cell line viability; series mostly up to 92.2 µM; activity change, negative = cytotoxicity: at the top concentration
From the text: NIH Chemical Genomics Center [NCGC]
NIH Molecular Libraries Screening Centers Network [MLSCN]
National Institutes of Environmental Health Sciences [NIEHS]
National Toxicology Program [NTP]
We have developed a 1536-well cell-based assay for quantitative high throughput screening (qHTS) against a number of cell lines to determine in vitro cytotoxicity of small molecules. This particular assay uses a human lymphoblastoid cell line (LYMP2-019) purchased from Coriell Institute for Medical Research.
NCGC Assay Protocol Summary:
The CellTiter-Glo luminescent cell viability assay (Promega) is a homogeneous method to measure the number of viable cells in culture. The end point readout of this assay is based on quantitation of intracellular ATP, an indicator of metabolic activity, using the luciferase reaction. Luciferase catalyzes the oxidation of beetle Luciferin to oxyluciferin and light in the presence of ATP. The luminescent signal is proportional to amount of ATP present.
Using the CellTiter-Glo luminescent cell viability assay, the amount of cellular ATP was measured in the lymphoblastoid cell line with complete culture medium following compound treatment for 24 hours. The assay was performed in opaque white Kalypsys 1536-well plates. In the screen, tetraoctylammonium bromide was used as positive control. Library compounds were measured for their ability to cause acute toxicity in the cell line, as reflected by a decrease in intracellular ATP levels, in a concentration-dependent manner. […] AC50 values were determined from concentration-response data modeled with the standard Hill equation.
qHTS protocol for CellTiter Glo lymphoblastoid cellular assay
[Step] [Parameter] [Value] [Description]
1. Reagent; 5 uL; 2500 lymphoblastoid cells/well
2. Time; 5 hr; 37 C incubation
4. Controls; 23 nL; Tetraoctylammonium bromide 6.4pM to 92 uM
5. Time; 24 hr; 37 C incubation
6. Reagent; 5 uL; CellTiter Glo reagent
7. Time; 30 min; Room Temperature
8. Detection; Luminescence; Viewlux plate reader
Keywords: cell viability, cytotoxicity, lymphoblastoid cell line, luminescence, NTPHTS, NTPHTS_NCGC, NIEHS, DSSTox, MLSMR, MLSCN, NIH Roadmap, qHTS, NCGC
Potency is read from the fitted curve at half-maximal effect.

SMILES	activity change, negative = cytotoxicity	Potency
O=P(O)(O)O	12.6% (inactive)	–
O=c1n(CC2CO2)c(=O)n(CC2CO2)c(=O)n1CC1CO1 (centres undefined)	–	39.8 µM (active)
OCl	-1.1% (inactive)	–
C=C1C(CCl)(CCl)C2(Cl)C(Cl)C(Cl)C1(Cl)C2(Cl)Cl (centres undefined)	–	39.8 µM (active)
OCc1ccccc1	4.31% (inactive)	–
[O-][N+](=Nc1ccccc1)c1ccccc1	-3.22% (inactive)	–
CC/C=C\C/C=C\C/C=C\CCCCCCCC(=O)O	–	50.1 µM (active)
CC1=CCC2CC1C2(C)C (centres undefined)	-10.7% (inactive)	–
C[C@H](CCC(=O)O)[C@H]1CC[C@H]2[C@@H]3[C@H](O)C[C@@H]4C[C@H](O)CC[C@]4(C)[C@H]3C[C@H](O)[C@]12C	0.433% (inactive)	–
COC(=O)c1ccccc1O	-7.89% (inactive)	–
Nc1ccc(N=Nc2ccccc2)c(N)n1	-24.4% (inactive)	–
NC(N)=O	4.63% (inactive)	–
c1ccc2ccccc2c1	-6.38% (inactive)	–
ClC(Cl)Cl	-4.33% (inactive)	–
CC(C)O	-8.58% (inactive)	–
Nc1ncnc2c1ncn2[C@H]1CC[C@@H](CO)O1	-16.5% (inactive)	–
CC1=CC(=O)NS(=O)(=O)O1	-0.146% (inactive)	–

SMILES	activity change, negative = cytotoxicity	Potency
CCCCC	-5.37% (inactive)	–
OCC(O)CO	–	inactive
OC[C@H]1O[C@@H]2O[C@H]3[C@H](O)[C@@H](O)[C@@H](O[C@H]4[C@H](O)[C@@H](O)[C@@H](O[C@H]5[C@H](O)[C@@H](O)[C@@H](O[C@H]6[C@H](O)[C@@H](O)[C@@H](O[C@H]7[C@H](O)[C@@H](O)[C@@H](O[C@H]1[C@H](O)[C@H]2O)O[C@@H]7CO)O[C@@H]6CO)O[C@@H]5CO)O[C@@H]4CO)O[C@@H]3CO	1.4% (inactive)	–
CO/N=C(/C(=O)N[C@@H]1C(=O)N2C(C(=O)O)=C(COC(N)=O)CS[C@H]12)c1ccco1	-12.9% (inactive)	–
Cc1ccc(S(=O)(=O)O)cc1C	4.13% (inactive)	–
NCCN	-4.44% (inactive)	–
Nc1nccs1	-2.04% (inactive)	–
CC[C@H]1OC(=O)[C@H](C)[C@@H](O[C@H]2C[C@@](C)(OC)[C@@H](O)[C@H](C)O2)[C@H](C)[C@@H](O[C@@H]2O[C@H](C)C[C@H](N(C)C)[C@H]2O)[C@](C)(O)C[C@@H](C)CN(C)[C@H](C)[C@@H](O)[C@]1(C)O	-25.1% (inactive)	–
Oc1ccc(/C=C/c2cc(O)cc(O)c2)cc1	-19.8% (inactive)	–
C/C=C/C=C/C(=O)O	3.22% (inactive)	–
CCOC(C)OCC	-15.9% (inactive)	–
CCCCO	–	inactive
OB(O)O	-0.115% (inactive)	–
CO	4.14% (inactive)	–
Cc1ncc[nH]1	0.96% (inactive)	–
Oc1cccc(O)c1O	-27.1% (inactive)	–
C[C@H](CCC(=O)O)[C@H]1CC[C@H]2[C@@H]3CC[C@@H]4C[C@H](O)CC[C@]4(C)[C@H]3C[C@H](O)[C@]12C	-8.18% (inactive)	–
